NPR1 antag: human Npr1 receptor antagonism; Potency, µM (highest dose often 46.3 µM), for the others: at the top dose activity change, negative = inhibition, actives largely listed as inhibitors; 76,000 tested, 1.6% active; P16066; HEK293 hNpr1 GloSensor cGMP, ANP-stimulated luminescence; calls by dose curve; also: nearly all actives have a fitted effect of over 60% in size
Target sequence (P16066 whole entry, looked up): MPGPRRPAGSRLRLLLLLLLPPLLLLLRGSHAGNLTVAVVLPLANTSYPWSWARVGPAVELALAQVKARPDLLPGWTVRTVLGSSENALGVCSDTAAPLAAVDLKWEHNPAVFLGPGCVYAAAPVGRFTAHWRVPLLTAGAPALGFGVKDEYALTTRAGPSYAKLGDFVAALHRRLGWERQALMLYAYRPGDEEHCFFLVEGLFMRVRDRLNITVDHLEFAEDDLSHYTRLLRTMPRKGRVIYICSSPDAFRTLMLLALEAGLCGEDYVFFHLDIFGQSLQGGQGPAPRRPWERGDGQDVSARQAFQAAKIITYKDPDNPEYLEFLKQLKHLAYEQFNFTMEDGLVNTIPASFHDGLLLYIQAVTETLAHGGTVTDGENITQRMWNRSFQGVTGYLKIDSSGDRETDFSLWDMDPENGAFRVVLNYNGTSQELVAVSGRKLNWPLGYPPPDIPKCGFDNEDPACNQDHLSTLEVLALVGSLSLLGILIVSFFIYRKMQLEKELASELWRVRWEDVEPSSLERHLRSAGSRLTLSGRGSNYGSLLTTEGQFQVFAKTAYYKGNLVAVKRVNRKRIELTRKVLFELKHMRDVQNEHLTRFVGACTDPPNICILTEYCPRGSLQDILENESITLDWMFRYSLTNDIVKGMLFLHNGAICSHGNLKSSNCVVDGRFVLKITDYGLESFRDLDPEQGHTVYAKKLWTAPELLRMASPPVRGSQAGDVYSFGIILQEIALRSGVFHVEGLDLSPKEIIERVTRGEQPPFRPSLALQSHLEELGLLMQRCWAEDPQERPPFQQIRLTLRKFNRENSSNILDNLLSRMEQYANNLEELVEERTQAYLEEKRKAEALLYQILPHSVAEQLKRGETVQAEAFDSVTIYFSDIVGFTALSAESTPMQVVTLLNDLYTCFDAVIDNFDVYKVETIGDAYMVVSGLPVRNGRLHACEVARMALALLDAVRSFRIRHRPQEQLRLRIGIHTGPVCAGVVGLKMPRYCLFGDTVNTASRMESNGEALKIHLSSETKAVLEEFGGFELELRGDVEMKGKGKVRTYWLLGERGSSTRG
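HEK293 cells stably expressing human Npr1 and cGMP GloSensor pGS-40F, loaded 2 h with 2% GloSensor reagent, given compound 30 min at room temperature. Luminescence read before and 20 min after 0.1 nM hNppA.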
3T3 cytotox: NIH 3T3 cell cytotoxicity; NIH 3T3 viability, CellTiter-Glo ATP luminescence, 48-72 h; 94,000 tested, 4.3% active; Potency, µM (highest dose often 96.7 µM), inactives show top-dose activity change, negative = cytotoxicity, actives largely listed as inhibitors; AID 1345082; also: nearly all actives have a fitted effect of over 55% in size
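ATP-dependent luminescence (CellTiter-Glo) served as the viability signal for NIH 3T3 cells treated with compound for 48 or 72 hr at 37 °C.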
HEK cytotox: HEK 293 cell cytotoxicity; HEK 293 viability, ATP luminescence (CellTiter-Glo), 48-72 h; Potency, µM (top dose mostly 115 µM), inactives show at the highest dose activity change, negative = cytotoxicity, hits mostly inhibitors; 94,000 tested, 6.6% active; AID 1345083; also: nearly all actives have a fitted effect of over 60% in size
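250 HEK 293 cells/well; compound by pintool; incubated 48 or 72 hr at 37 degree Celsius; CellTiter-Glo added, 10 min RT, luminescence imaged.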
GPT2 inhibitor: inhibitors of human GPT2 alanine aminotransferase; Q8TD30; Recombinant GPT2, coupled pyruvate oxidase/HRP Amplex Red fluorescence; Potency, µM (doses to about 57.7 µM), without a hit: top-dose activity change, negative = inhibition, hits mostly inhibitors; 100,000 tested, 0.25% active; also: nearly all actives have a fitted effect of over 60% in size
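Fluorescence of coupled pyruvate oxidase/HRP/Amplex Red system (50uM Amplex, 30 min, dark) reports pyruvate formed by GPT2. Enzyme reaction: 10ng/uL GPT2, 2mM L-alanine, 250uM a-KG, 30 min room temperature, pH 7.5; 50uM AOA control.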
Luciferase inh: blocks purified firefly luciferase enzyme activity. P08659. purified P. pyralis luciferase, luminescence, biochemical. Potency, µM (doses to about 115 µM), usual class: inhibitors. 76,000 tested, 2.5% active; also: nearly all actives have a fitted effect of over 65% in size
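Purified 10nM P. pyralis luciferase with 10uM D-luciferin and 10uM ATP in 50mM Tris acetate pH 7.5, 10mM Mg acetate, 0.01% Tween-20, 0.05% BSA. qHTS titration; luminescence read by CCD imager.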
* = called active by the depositor; i = inactive; ? = inconclusive; / = no result given; ! = a repeat was not active; [ ] = another dose, or the depositor's remark. In the library only some 10% were active in any assay of this set; here they are far more common. Unless noted, calls follow the shape of the dose curve; as a rule, active = well fitted curve in the direction sought with a large enough effect; inconclusive = small, poorly fitted or top-dose-only effect, or another doubt; inactive = no such curve, though single readings can be large; an effect the other way counts as inactive or inconclusive. % is scaled to controls: 0 for no effect and ±100 for the full control effect; potency is read from the fitted curve at half-maximal effect.

SMILES | NPR1 antag | 3T3 cytotox | HEK cytotox | GPT2 inhibitor | Luciferase inh
O=C(c1ccc(F)c(F)c1)N1CCC(n2cc(-c3nc(C4CC4)no3)nn2)C1 (centres undefined) | -26.6% | -30.8% | ? | -4.6% | i
CC[C@H]1CN(C(=O)N2CCOCC2)CC[C@H]1CC(=O)Nc1nccs1 | 3.1%[70.6 µM] | 50.1µM* | ? | -10.3%[88.5 µM] | i
CS(=O)(=O)c1ccc(CNC[C@H]2COCc3nc4cc(F)ccc4n32)cc1 | -28.6%[70.6 µM] | ? | ? | -6.7%[88.5 µM] | i
COc1ccccc1C(=O)N1CCC(n2cc(-c3nc(-c4ccccc4)no3)nn2)C1 (centres undefined) | 12.6µM* | ? | 28.2µM* | 2.2% | 31.6µM*
CC1=C[C@@H](CN2C(=O)c3ccccc3C2=O)[C@H](C(C)C)C[C@H]1Cc1nc2ccccc2[nH]1 | ? | 25.1µM* | 31.6µM* | -15.4%[88.5 µM] | i
CCOc1ccccc1CN1CCC2(CCN(C(=O)C3CCCC3)CC2)Oc2ccccc21 | -12.3% | ? | 35.5µM* | i | i
Fc1ccccc1-c1noc(N2CCOCC2)n1 | -14.2% | -18.5% | ? | -3.1% | 31.6µM*
COc1ccc(C(=O)NC2CCN(c3nccc(Nc4ccc(C)cc4)n3)CC2)cc1 | / | ? | 35.5µM* | -5.4% | /
Cn1c2c(c3ccccc31)CN(C(=O)Nc1cccc(Br)c1)CC2 | -9.2% | 31.6µM* | ? | -25.1% | ?
CC(C)CCN1CCC2(C1)C(=NC1CCCC1)NC(=O)N2c1cccnc1 (centres undefined) | / | 31.6µM* | -9.7% | -7.3% | /
COc1ccc(CNc2ncnc3c2CN(c2ccc(OC)cc2)C(=O)CN3C)cc1 | -1.8% | ? | 4.8% | i | i
COc1cc(CNC(=O)c2cc(-c3cccc(N(C)C)c3)cc3ncn(C)c23)ccn1 | 4.0%[70.6 µM] | ? | 70.8µM* | i | ?
O=C(NCc1cccs1)C1CCCN(c2nccc(Nc3ccccc3F)n2)C1 (centres undefined) | / | ? | ? | -5.5% | /
COc1ccc(F)cc1-c1ccc(CN2CCCCC2C(=O)NCc2ccc(Cl)cc2)cc1 (centres undefined) | / | ? | 14.1µM* | / | /
CN1CC2(CCCN(C(=O)c3ccc(OC(F)F)cc3)CC2)OC1=O (centres undefined) | 0.8% | 2.5% | i | -2.1% | i
Cc1ccc(C(=O)NC2CCN(c3ccc4nnc(C)n4n3)CC2)cc1 | / | -14.4% | i | / | /
C=CCNC(=O)N[C@H]1CCN2C(=O)c3ccc(Cl)cc3NC(=O)[C@@H]2C1 | 2.6%[70.6 µM] | 31.6µM* | ? | i | i
Cc1ccc(NC(=O)c2cc3c(N4CCSCC4)nc(C)cn3n2)cc1 | -3.2% | ? | ? | i | i
Cc1ccc(-c2cccc(CN3CCCC3C(=O)N3CCN(c4ncccn4)CC3)c2)cc1Cl (centres undefined) | / | ? | 14.1µM* | / | /
COc1ccc(CCNC(=O)c2cn3cc(-c4cccc(OC)c4)sc3n2)cc1 | / | ? | ? | -5.3% | /
CC(C)Cc1cc(C(=O)N2CCCC(c3ccc(C(=O)O)cc3)C2)nc(=O)[nH]1 (centres undefined) | -0.1% | -2.2% | 2.7% | 2.9% | i
CC(C)(C)C(=O)N1CCCC1C(=O)N1CCC2(CC1)CC(=O)Nc1ccccc1O2 (centres undefined) | / | 0.9% | i | -7.6% | /
O=C(CNC(=O)c1ccc(-c2cnc3ccccc3c2)cc1)NCc1ccccc1Cl | / | -30.9% | ? | / | /
CCN(Cc1ccncc1)C(=O)c1cc(CN2CCC(Cc3ccccc3)CC2)on1 | ? | ? | ? | i | i
COc1cc(-c2noc(-c3nc(-c4ccccc4F)no3)n2)cc(OC)c1OC | -3.2% | i | 8.7% | i | i
SMILES | NPR1 antag | 3T3 cytotox | HEK cytotox | GPT2 inhibitor | Luciferase inh
CCc1cc(=O)n(CC(=O)NCc2cccc(OC)c2)c(N2CCOCC2)n1 | 1.9% | 2.4% | 0.5% | 2.3% | i
Cn1ccc2c(C(=O)NCc3cccnc3)nc(-c3ccccc3C#N)cc21 | -6.0%[70.6 µM] | 25.1µM* | -18.0%[172 µM] | -5.1%[88.5 µM] | i
CCn1ncc(N2CCCC(CC(=O)Nc3cc(OC)cc(OC)c3)C2)cc1=O (centres undefined) | 4.0% | 39.8µM* | -1.0% | i | i
COc1ccc(-c2cc(N3CCCN(C(=O)c4ccccc4)CC3)n[nH]2)cc1 | 3.1% | -11.0% | ? | -1.5% | i
CN(C)Cc1ccc(-c2cc3c(ccn3C)c(C(=O)NCc3cccnc3)n2)cc1 | 4.2%[70.6 µM] | ? | ? | 1.7%[88.5 µM] | i
COCCOC1CCOC2(CCN(S(=O)(=O)c3c(C)noc3C)CC2)C1 (centres undefined) | 7.2% | -13.3% | -2.8% | -4.9% | i
COc1cccc(NC(=O)CN2C(=O)NC(c3ccc(C)cc3)C3=C2COC3=O)c1 (centres undefined) | -10.8% | ? | ? | i | i
Cc1ccccc1-c1ncc2c(n1)OCCN(c1ccccc1)C2=O | 2.7%[70.6 µM] | -34.0%[138 µM] | ? | -4.3%[88.5 µM] | 20µM*
C=C(C)CN(C)C(=O)c1cc(CN2CCC(Cc3ccccc3)CC2)on1 | -3.8% | -28.5% | 89.1µM* | -12.3% | i
O=C(Nc1ccccc1)N[C@H]1CO[C@H]2[C@@H]1OC[C@@H]2Nc1nccc(C2CCCC2)n1 | 1.7%[70.6 µM] | ? | -29.6%[172 µM] | -1.0%[88.5 µM] | i
COc1ccc(OC2CCN(C3CCCC3)CC2)c(C(=O)NCCCN2CCCC2=O)c1 | 2.2% | -12.1% | -22.4% | i | i
Cc1cc(CNC(=O)[C@@H]2CCC[C@@H](NC(=O)C3CCCC3)CN(C)C(=O)C2)no1 | 3.5%[70.6 µM] | i | 3.7%[172 µM] | -1.7%[88.5 µM] | i
O=C(O)CCC(=O)N1Cc2[nH]cnc2C[C@H]1C(=O)NC1CCCCC1 | 1.7%[70.6 µM] | 2.7%[174 µM] | i | 0.7%[88.5 µM] | i
COc1ccccc1N1CCN(C(=O)c2noc(-c3ccc(C)cc3)n2)CC1 | -5.8% | ? | -24.7% | i | i
Cc1nn(-c2ccccc2)c2c1C(C(C)C)N(C1CCN(C(=O)c3ccccc3F)CC1)C2=O (centres undefined) | / | ? | 44.7µM* | / | /
Cn1nc(C2CCN(C(=O)C3CCCO3)CC2)c2c1CCOC2 (centres undefined) | 0.9% | i | 12.9% | i | i
Cc1ccc(C2Cn3nnc(C(=O)N4CCC(C(=O)NCC(C)C)CC4)c3CO2)cc1 (centres undefined) | 0.7% | -13.5% | 0.2% | 1.1% | 22.4µM*
COc1ccc(Nc2ccnc(N3CCC(NC(=O)c4cccc(OC)c4)CC3)n2)cc1 | / | ? | 35.5µM* | i | /
COc1cc(-c2cnc3n[nH]c(-c4ccccc4)c3n2)ccn1 | -2.1%[70.6 µM] | ? | ? | -13.8%[88.5 µM] | i
CC(C)CC(=O)N1CCOCC12CCN(Cc1ccc(C(C)C)cc1)CC2 | 2.3%[70.6 µM] | 70.8µM* | 100µM* | 0.6%[88.5 µM] | i
COc1cccc(-c2cc(C3CCN(C(=O)Nc4cc(C)cc(C)c4)CC3)[nH]n2)c1 | -18.7% | ? | 39.8µM* | -3.3% | i
CC(C)CNC(=O)c1cc(C2CC2)nc2c1c(C1CCCN1)nn2-c1ccccc1 (centres undefined) | / | 17.8µM* | 22.4µM* | 0.1% | /
COc1ccccc1C(=O)N1CCC2(CC1)NC(=O)N(c1ccc(F)cc1)N2 | -5.0% | ? | ? | ? | i

Compound activity deposited in PubChem by National Center for Advancing Translational Sciences (NCATS).
